Results published in the supplement of paper PMC7411640.
Counter-ions that a name gives are not always drawn.

System: MDA-MB-468
Test: phospho-S6 immunofluorescence (DAPI-normalised), per-plate z-score; higher = higher phospho-S6 signal (less pathway suppression)
Conditions: co-treatment: lapatinib 1 uM; 24 h
Protocol: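 GPCR-targeted compound library (MedChemExpress HY-L006) tested on MDA-MB-468 PTEN-null TNBC cells in 384-well plates at 0.1, 1 or 10 uM, combined with vehicle, GDC0941 450 nM or lapatinib 1 uM, for 24 h. Phospho-S6 (S240/244) immunofluorescence normalised to DAPI and expressed as a per-plate z-score; values are the mean of biological triplicates.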

| Structure (SMILES) | phospho-S6 immunofluorescence (z-score) |
| --- | --- |
| CC(=O)Oc1cc(C(C)C)c(OCCN(C)C)cc1C [Moxisylyte (hydrochloride)] (compound 10 µM) | -0.11 |
| CCOC(=O)N1CCC(=C2c3ccc(Cl)cc3CCc3cccnc32)CC1 [Loratadine] (compound 10 µM) | -0.82 |
| C[C@]12CCC(=O)C=C1CC[C@@H]1[C@@H]2CC[C@@]2(C)[C@H]1CC[C@]2(O)C(=O)CO [Cortodoxone] (compound 10 µM) | 1.37 |
| CCC/N=C1\S/C(=C\c2ccc(OC[C@H](O)CO)c(Cl)c2)C(=O)N1c1ccccc1C [Ponesimod] (compound 10 µM) | 0.52 |
| CC(C)COc1ccc(CNC(=O)N(Cc2ccc(F)cc2)C2CCN(C)CC2)cc1 [Pimavanserin tartrate] (compound 10 µM) | -6.18 |
| COc1ccccc1N1CCN(CCN(C(=O)C2CCCCC2)c2ccccn2)CC1 (compound 10 µM) | 0.26 |
| CN1CCN(CCCN2c3ccccc3Sc3ccc(C(F)(F)F)cc32)CC1 [Trifluoperazine (dihydrochloride)] (compound 10 µM) | -5.54 |
| Cc1nc(C#Cc2cccnc2)cs1 [MTEP (hydrochloride)] (compound 10 µM) | -0.65 |
| COc1ccc(S(=O)(=O)Nc2c(C)cc(C)cc2C)cc1 (compound 10 µM) | -0.37 |
| COc1ccc(/C=C/C(=O)Nc2ccccc2C(=O)O)cc1OC [Tranilast (trans-)] (compound 10 µM) | -0.26 |
| Oc1ccc(C2CNCCc3c2cc(O)c(O)c3Cl)cc1 (stereo not drawn) [Fenoldopam (mesylate)] (compound 10 µM) | -0.01 |
| C[C@@H](O)[C@@H]1NC(=O)[C@H](CCCCN)NC(=O)[C@@H](Cc2c[nH]c3ccccc23)NC(=O)[C@H](Cc2ccccc2)NC(=O)[C@@H](NC(=O)[C@H](N)Cc2ccccc2)CSSC[C@@H](C(=O)N[C@H](CO)[C@@H](C)O)NC1=O [Octreotide (acetate)] (compound 10 µM) | 1.9 |
| CN(C)CCC=C1c2ccccc2C=Cc2ccccc21 [Cyclobenzaprine (hydrochloride)] (compound 10 µM) | -0.8 |
| CN(C)[C@@H]1CCc2[nH]c3ccc(NC(=O)c4ccc(F)cc4)cc3c2C1 (compound 10 µM) | -1.38 |
| CN(C)N(C)C(=O)[C@@]1(Cc2ccccc2)CCCN(C(=O)[C@@H](Cc2c[nH]c3ccccc23)NC(=O)C(C)(C)N)C1 [Anamorelin (hydrochloride)] (compound 10 µM) | -0.96 |
| CCCC(=O)Nc1ccc(OCC(O)CNC(C)C)c(C(C)=O)c1 (stereo not drawn) [Acebutolol (hydrochloride)] (compound 10 µM) | 0.15 |
| CC(C)C[C@H](NC(=O)[C@@H](COC(C)(C)C)NC(=O)[C@H](Cc1ccc(O)cc1)NC(=O)[C@H](CO)NC(=O)[C@H](Cc1c[nH]c2ccccc12)NC(=O)[C@H](Cc1cnc[nH]1)NC(=O)[C@@H]1CCC(=O)N1)C(=O)N[C@@H](CCCNC(=N)N)C(=O)N1CCC[C@H]1C(=O)NNC(N)=O [Goserelin (acetate)] (compound 10 µM) | 0.37 |
| CC1OC2(CS1)CN1CCC2CC1 (stereo not drawn) [Cevimeline (hydrochloride hemihydrate)] (compound 10 µM) | -0.04 |
| CC(=O)[C@H]1CC[C@H]2[C@@H]3CC=C4C[C@@H](O)CC[C@]4(C)[C@H]3CC[C@]12C [Pregnenolone] (compound 10 µM) | 1.58 |
| CCN(CC)CC#CCOC(=O)C(O)(c1ccccc1)C1CCCCC1 (stereo not drawn) [Oxybutynin] (compound 10 µM) | 0.75 |
| CN1CCN(C2=Nc3ccccc3Oc3ccc(Cl)cc32)CC1 [Loxapine] (compound 10 µM) | -0.55 |
| NCCCC[C@H](NC(=O)[C@@H]1CCCN1C(=O)[C@@H]1CSSC[C@H](NC(=O)CNC(=O)CNC(=O)CN)C(=O)N[C@@H](Cc2ccc(O)cc2)C(=O)N[C@@H](Cc2ccccc2)C(=O)N[C@@H](CCC(N)=O)C(=O)N[C@@H](CC(N)=O)C(=O)N1)C(=O)NCC(N)=O [Terlipressin] (compound 10 µM) | 0.98 |
| CCOC(=O)N1CCC(NCCNC(=O)c2ccccc2C)CC1 (compound 10 µM) | -0.15 |
| N=C(N)NCCC[C@@H](NC(=O)[C@@H]1CCCN1C(=O)[C@@H]1CSSCCC(=O)N[C@@H](Cc2ccc(O)cc2)C(=O)N[C@@H](Cc2ccccc2)C(=O)N[C@@H](CCC(N)=O)C(=O)N[C@@H](CC(N)=O)C(=O)N1)C(=O)NCC(N)=O [Desmopressin (Acetate)] (compound 10 µM) | -0.21 |
| COc1ccc(C2CC(c3ccccc3)=NN2c2ccc(S(N)(=O)=O)cc2)cc1 (stereo not drawn) (compound 10 µM) | -0.2 |
| CN(C)CCC(c1ccccc1)c1ccccn1 (stereo not drawn) [Pheniramine (Maleate)] (compound 10 µM) | 0.78 |
| OC(CCCN1CCCCC1)(c1ccccc1)c1ccccc1 [Diphenidol (hydrochloride)] (compound 10 µM) | 1.09 |
| C/C(=N\NC(=O)C(NC(=O)c1ccccc1)c1n[nH]c(=O)c2ccccc12)c1cccc(Br)c1 (stereo not drawn) (compound 10 µM) | 0.13 |
